Assay outcomes from PubChem.
An excerpt weighted towards active compounds, which were near 11% of everything screened.
ALDH1A1 block = ALDH1A1 (human) enzyme inhibition; Purified ALDH1A1, NADH fluorescence, propionaldehyde substrate; Potency, µM (titrated, usually from 75.3 µM), inactives show at the top dose activity, negative = inhibition, hits mostly inhibitors; 7.3% of 220,000 active;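 also: potency is read from the fitted curve at half-maximal effect; plate controls were no enzyme wells and a reference inhibitor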
Target sequence (P00352 whole entry, looked up): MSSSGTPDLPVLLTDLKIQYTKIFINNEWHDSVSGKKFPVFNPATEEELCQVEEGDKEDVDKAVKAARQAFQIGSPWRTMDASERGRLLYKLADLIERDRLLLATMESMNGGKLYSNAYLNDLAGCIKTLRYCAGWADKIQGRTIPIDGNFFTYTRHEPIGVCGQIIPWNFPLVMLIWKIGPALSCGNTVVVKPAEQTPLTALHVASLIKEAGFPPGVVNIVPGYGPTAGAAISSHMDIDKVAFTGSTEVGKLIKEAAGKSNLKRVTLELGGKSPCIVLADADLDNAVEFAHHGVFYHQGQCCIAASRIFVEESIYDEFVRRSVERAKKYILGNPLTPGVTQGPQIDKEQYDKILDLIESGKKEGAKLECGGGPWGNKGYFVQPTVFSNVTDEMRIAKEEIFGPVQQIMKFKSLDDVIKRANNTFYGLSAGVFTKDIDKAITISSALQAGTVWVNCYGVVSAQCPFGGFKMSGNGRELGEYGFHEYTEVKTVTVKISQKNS
HPGD inh = HPGD (human) dehydrogenase inhibition; Potency, µM, without a hit: at the top dose activity change, negative = inhibition, hits mostly inhibitors; purified HPGD, NADH fluorescence kinetic, PGE2 substrate; 4.3% of 150,000 active; P15428; AID 894; also: potency is read from the fitted curve at half-maximal effect
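20 nM HPGD preincubated 15 min at room temperature with compound in 50 mM Tris-HCl pH 8, 0.01% Tween 20. Started with 1 mM NAD+ and 30 uM prostaglandin E2; NADH fluorescence (360/450 nm) read 5 times over 30-s intervals, last minus first.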
PNC assembly inh = inhibitors of perinucleolar compartment assembly. activity change (PNC), negative = inhibition, % at 10 µM. 3.1% of 140,000 active. PC3M PTB-GFP, PNC prevalence imaging, 16 h; hits give low values. AID 2417;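 active = readout at or below -70, meaning at least 70% loss of cells showing the perinucleolar compartment, a nuclear body marking cancer cells; inconclusive = readout between -30 and a set limit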;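 also: plate controls were DMSO wells for no effect and camptothecin positive control wells for full effect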
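Compounds are pinned in duplicate onto adhered PC3M cells stably expressing GFP-tagged PTB and incubated 16 h at 37 C. Cells are then fixed, nuclei stained with Hoechst, and PNC-positive cells counted.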
Active calls of the source: *; ? = inconclusive; . = not tested or not shown; [ ] = remark or other dose. Unless noted, calls follow the shape of the dose curve; as a rule, active = well fitted inhibition curve with a large enough effect (not every such curve was filed as active); inconclusive = small, poorly fitted or top-dose-only effect, or another doubt; inactive = no such curve, though single readings can be large or run the other way. Unless noted, % is scaled to controls: 0 for no effect and ±100 for the full control effect.

SMILES	ALDH1A1 block	HPGD inh	PNC assembly inh
CCN(CC)CCCNC(=O)c1cc(Sc2nnc(C)s2)nc2ccccc12	1.9%	28.2µM*	?
Cn1c(=O)[nH]c(=O)c2c1nc(SCCN1CCCCC1)n2Cc1ccccc1	?	25.1µM*	?
COc1cc(O)c(/C=N/NC(=O)c2ccncc2)c(OC)c1[N+](=O)[O-]	3.6%	.	.
O=C(NCCC1=CCCCC1)Nc1ccc2nsnc2c1	-8.1%	.	.
CCCC(=O)Nc1cc(C(=O)O)ccc1Sc1ccccc1	2.0%	.	.
Cc1ccc(C(=O)Nc2ccc3c4c(cccc24)CC3)cc1[N+](=O)[O-]	8.1%	?	-81.3*
O=C(c1ccco1)N1CCN(C(c2ccccc2Cl)c2nnnn2Cc2cccs2)CC1 (stereo not drawn)	12.6µM*	-9.9%	-27.2
CC(/C=N/NC(=O)CN1CCN(Cc2ccc(Cl)cc2)CC1)=C\c1ccco1	-8.8%	-1.5%	-23.8
COc1cccc(C(CC(=O)Nc2cccc3ccccc23)NC(=O)c2ccccc2)c1 (stereo not drawn)	5.6%	-24.6%	?
Cn1c(N)c(C(=O)COC(=O)c2ccc(Cl)nc2)c(=O)n(C)c1=O	-0.2%	.	.
CCC1(c2ccc(Cl)cc2)NC(=S)N(c2ccc(C)cc2)N1 (stereo not drawn)	28.2µM*	?	1.0
COc1cc(C(=O)OCC(=O)c2c(N)n(C)c(=O)n(C)c2=O)ccc1OCCC(C)C	2.9%	.	.
Cc1ccc(NC(=O)COC(=O)CCc2nc3ccccc3c(=O)[nH]2)cc1Cl	-0.7%	.	.
Cc1ccc(-n2nnnc2C(Cl)c2nnnn2-c2ccc(C)cc2)cc1	-2.9%	5.01µM*	20.6
COC(=O)N1CCC2(CCN(Cc3ccccc3OC)CC2)CC1	4.5%	-5.4%	.
CC(NC(=O)COC(=O)c1ccc([N+](=O)[O-])s1)c1ccccc1 (stereo not drawn)	?	-2.4%	?
COc1ccc(C(=O)CSc2nnc(-c3ccco3)n2C)cc1	?	-3.6%	-14.8
CC(=O)N/C(=C/c1ccc2c(c1)OCO2)C(=O)O	-0.3%	.	.
Cc1ccc(CN2CCN(Cc3cn[nH]c3C3CCCCC3)CC2CCO)cc1 (stereo not drawn)	2.9%	.	.
O=C(CSc1ccc(-c2ccc(F)cc2)nn1)N1CCN(c2ccccc2)CC1	0.7%	-1.8%	-3.1
Cc1ccc(SCCC(=O)Nc2ccc(Br)c(C)c2)cc1	-3.1%	-15.1%	-26.7
CCC(CC)c1nnc(NC(=O)Cc2ccccc2[N+](=O)[O-])s1	20µM*	.	.
CCC1(CC)N([O-])C(C)=C(c2ccccc2)[N+]1=O	7.1%	-3.6%	7.7
CC(C)[C@H](NS(=O)(=O)c1ccccc1)C(=O)OCC(=O)Nc1ccc2c(c1)OCO2	-9.5%	0.2%	20.0
Cc1cnc(CNc2ncncc2-c2ccccc2C#N)cn1	0.9%	-12.0%	.
SMILES	ALDH1A1 block	HPGD inh	PNC assembly inh
CCCn1c(C)nc2c(N(CCOC)CCOC)nc(C)nc21	7.0%	0.6%	.
CCN1CCN(C(C)C(=O)Nc2c(C)n(C)n(-c3ccccc3)c2=O)CC1 (stereo not drawn)	22.4µM*	-3.5%	27.5
CCC(SC1=NCCS1)C(=O)Nc1ccc(S(N)(=O)=O)cc1 (stereo not drawn)	8.9%	-6.3%	?
OCC[C@@H]1C[C@@H](O)[C@H](O)[C@]2(CCCCO2)O1	11.1%	-9.4%	52.3
COC(=O)CSc1nnc(CNC(=O)c2ccccc2OC)n1C	-2.9%	-5.5%	-87.5*
CC(OC(=O)c1cc2sccc2n1C)C(=O)NCc1cccs1 (stereo not drawn)	7.9%	?	-80.6*
CC(C)N(C(=O)CSc1nnc(-c2cc3ccccc3cc2O)n1Cc1ccco1)C(C)C	-5.9%	-19.9%	-2.6
CCCCN(C(=O)CSc1nnc(Nc2ccccc2)s1)c1c(N)n(CCC)c(=O)[nH]c1=O	-10.2%	.	.
CC(=O)NC(c1ccco1)c1ccc2cccnc2c1O (stereo not drawn)	-1.7%	-0.5%	18.9
O=S(=O)(NC1c2cccc3cccc(c23)C1Sc1ncccn1)c1ccc(Cl)cc1 (stereo not drawn)	?	-11.2%	26.7
Cc1ccc(C)c(S(=O)(=O)NCc2ccc(C(=O)N3CCC(Cc4ccccc4)CC3)cc2)c1	?	?	7.1
COc1cccc(OC)c1C(=O)N1CCN(Cc2ccncc2)CC1	14.1µM*	-3.0%	-22.6
Cc1ccc(C(=O)O/N=C2\CCSc3ccc(C)cc32)cc1	10.8%	-12.7%	?
CCn1c2ccc(C)cc2c2nnc(SCCN3CCOCC3)nc21	25.1µM*	.	.
O=C(c1ccncc1)N1N=C(C2CCCCC2)CC1(O)C(F)(F)F (stereo not drawn)	0.7%	.	.
CCOC(=O)c1ccc(-n2c(CN3CCC(C(N)=O)CC3)nc3ccc([N+](=O)[O-])cc3c2=O)cc1	8.91µM*	.	.
O=C(NCc1ccccc1)c1c(O)c2cccc3c2n(c1=O)CCC3	?	-24.5%	7.8
